Laboratory results as given in PubChem BioAssay (NCI).
About 79,000 compounds went through this panel and 15% of them were active in at least one assay; those are over-represented in the sample as a whole. Cut-off read from the data, not from the text of the source: active = growth inhibition above about 70%; inactive = the rest.

Key:
[1] = NCI Yeast Anticancer Drug Screen. Data for the rad50 strain (AID 155);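 note: 0% = growth of vehicle-only cultures of the same strain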; settings: S. cerevisiae rad50 strain growth inhibition; at 50.0 µM; stronger effect = higher value
Summary of the method: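 Growth of the mutant yeast was measured after compound exposure and referenced to vehicle-treated cultures.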

[2] = NCI Yeast Anticancer Drug Screen. Data for the mec2-1 strain (AID 157); settings: S. cerevisiae mec2-1 strain, at 50.0 µM, stronger effect = higher value
Summary of the method: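 Cells of the genetically defined mec2-1 yeast strain are incubated with test compound. Inhibition of growth is calculated against vehicle-treated controls.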

[3] = NCI Yeast Anticancer Drug Screen. Data for the sgs1 mgt1 strain (AID 161);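 note: 0% = growth of cultures given vehicle only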; settings: S. cerevisiae sgs1 mgt1 strain, at 50.0 µM, stronger effect = higher value
Summary of the method: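 Genetically altered yeast, compound exposure, growth inhibition relative to vehicle.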

[4] = NCI Yeast Anticancer Drug Screen. Data for the cln2 rad14 strain (AID 165);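 note: 0% = growth equal to vehicle treated cultures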; settings: S. cerevisiae cln2 rad14 strain, at 50.0 µM, stronger effect = higher value
Summary of the method: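 The screen exposed genetically defined yeast (cln2 rad14) to test compounds and scored growth inhibition relative to vehicle-treated controls.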

[5] = NCI Yeast Anticancer Drug Screen. Data for the bub3 strain (AID 167); settings: S. cerevisiae bub3 mutant strain, at 50.0 µM, stronger effect = higher value
Summary of the method: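 Whole-cell yeast assay. The mutant strain was incubated with compounds, and growth inhibition was determined by comparison with vehicle-treated cells.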

[6] = NCI Yeast Anticancer Drug Screen. Data for the mlh1 rad18 strain (AID 175); settings: S. cerevisiae mlh1 rad18 strain growth inhibition; at 50.0 µM; stronger effect = higher value
Summary of the method: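 Compound-treated yeast growth, normalised to vehicle controls. Strain bears defined DNA repair mutations.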

Measured: growth inhibition

Nc1ccc(F)c(Cl)c1F
inactive: [1] -11% | [2] -7.8% | [3] -14.3% | [4] -24.8% | [5] -1.75% | [6] -1.8%

CCCC(=O)c1cccs1
inactive: [1] 3.25% | [2] 9.85% | [3] 10.8% | [4] -11.3% | [5] -4.1% | [6] 11.9%

COC1CC(OC(=O)c2ccc([N+](=O)[O-])cc2)C(COC(=O)c2ccc([N+](=O)[O-])cc2)O1 (configuration not stated)
inactive: [1] 9.45% | [2] 20.8% | [3] 1.9% | [4] -1.1% | [5] -0.7% | [6] 36.1%

O=S(=O)(OCCOS(=O)(=O)c1ccccc1)c1ccccc1
inactive: [1] 31.9% | [2] 1.45% | [3] -0.9% | [4] -27.9% | [5] -9.1% | [6] 50.7%

CS(=O)CC(=N\O)/C(CS(C)=O)=N\O (configuration not stated)
inactive: [1] 9.7% | [2] -4.45% | [3] 4.5% | [4] -8.85% | [5] -2.8% | [6] 9.2%

FC(F)(F)c1cc(NC2=NCCN=C(Nc3cc(C(F)(F)F)cc(C(F)(F)F)c3)SS2)cc(C(F)(F)F)c1
inactive: [1] -14.1% | [2] -29.7% | [3] -10.8% | [4] -2% | [5] -22% | [6] -15.6%

S=C=Nc1ccc2ccccc2c1
inactive: [1] 15.3% | [2] -12.4% | [3] -5.9% | [4] 10.6% | [5] 2.35% | [6] 21.1%

COc1ccc2c(Cl)cc(NC(=O)Nc3c(C)cccc3C)nc2c1
inactive: [1] 5.8% | [2] 1.15% | [3] 13.9% | [4] 6.65% | [5] 21.1% | [6] 7.2%

NNC(=O)CCCCl
inactive: [1] -10.5% | [2] -15.7% | [3] -11.5% | [4] 2.75% | [5] -21.3% | [6] -0.2%

Cc1ccc(NC(=S)N2CCOCC2)cc1C
inactive: [1] 0.55% | [2] -17.4% | [3] 29.6% | [4] 8.35% | [5] 4.2% | [6] -1.55%

NC(=O)N1CCOCC1
inactive: [1] 15.2% | [2] -7.9% | [3] -12.9% | [4] -27.4% | [5] -14.3% | [6] 17.9%

CC1(C)OC2C(CO)OC(n3ccc(=O)[nH]c3=O)C2O1 (configuration not stated)
inactive: [1] 1.9% | [2] 0.9% | [3] -12.3% | [4] -7.3% | [5] 10.5% | [6] -4.35%

O=C(NCCc1ccccc1)/C(=C\c1ccc(Cl)cc1Cl)NC(=O)c1ccccc1
inactive: [1] 1.65% | [2] -6.15% | [3] 1.85% | [4] -5.95% | [5] 4.35% | [6] 13.9%

CC(=O)Nc1ncc(S(=O)(=O)c2ccc([N+](=O)[O-])cc2)s1
inactive: [1] -28.1% | [2] -57.5% | [3] -17.1% | [4] -7.55% | [5] -41.2% | [6] -32.1%

CC(C)(CC(=O)O)CC(=O)O
inactive: [1] 14.4% | [2] 1.15% | [3] 0% | [4] 23.8% | [5] 16.1% | [6] 14.8%

CNc1ccccc1C(N)=O
inactive: [1] -21.5% | [2] -28.6% | [3] -10.3% | [4] 11.7% | [5] -7.85% | [6] -6.5%

CCNc1ccc2ccccc2c1N=Nc1ccc(N=Nc2ccccc2)cc1
inactive: [1] -12.4% | [2] -30% | [3] 11.5% | [4] 9.75% | [5] -12.7% | [6] -8.55%

Clc1cccc(Cl)c1CSc1nc2ccccc2n2cccc12
inactive: [1] -13.3% | [2] -26.8% | [3] 5.2% | [4] 17.6% | [5] -29.9% | [6] -19%

Cc1ccc2nc(-c3ccc(N=Cc4ccccc4O)cc3)sc2c1
inactive: [1] 17.7% | [2] 12.9% | [3] 6.5% | [4] -6% | [5] 27.9% | [6] 12.3%

Cc1ccc(NCN2C(=O)c3ccccc3C2=O)c(C)n1
inactive: [1] 4.7% | [2] -28.4% | [3] 8.05% | [4] 11.3% | [5] 7% | [6] -0.65%

CN(CCCN(C)CCC1CCCCC1)CCC1CCCCC1
inactive: [1] 11.2% | [2] -1.05% | [3] 0.1% | [4] 54.8% | [5] 2.15% | [6] 7.7%

CN(C)Cc1ccccn1
inactive: [1] 1.1% | [2] -17% | [3] -4.25% | [4] -5.75% | [5] -13.4% | [6] 2.55%

O=C(N/N=C\c1ccc(Cl)cc1Cl)c1ccncc1
inactive: [1] 1% | [2] 6.85% | [3] 5.15% | [4] 19.2% | [5] -7% | [6] 3.5%

NC(=S)N/N=C/c1ccc(OC(=O)COc2ccc(Cl)cc2)cn1
inactive: [1] 5.65% | [2] 7.85% | [3] 31.4% | [4] -1.25% | [5] 4.2% | [6] 9.5%

Cc1ccc(Cc2ccc(C)cc2)cc1
inactive: [1] -30.2% | [2] -34.2% | [3] -30.3% | [4] 3% | [5] -4.6% | [6] -8.2%

c1ccc2[nH]c(Cc3nc4ccccc4[nH]3)nc2c1
inactive: [1] 48% | [2] -14.4% | [3] 50.4% | [4] 7.65% | [5] 35% | [6] 10.2%

CCOC(=O)N[C@H]1CCc2cc(OC)c(OC)c(OC)c2-c2ccc(SC)c(=O)cc21
inactive: [1] 33.5% | [2] -16.5% | [3] 16.2% | [4] 5.1% | [5] 1.35% | [6] -1.55%

COc1ccc(Br)c2c1C(=O)CC2
inactive: [1] 43.6% | [2] 23.4% | [3] 29.4% | [4] 28.4% | [5] 5.45% | [6] 32.9%

NCC(O)C(O)C(O)C(O)CO (configuration not stated)
inactive: [1] 13.2% | [2] 6.8% | [3] 15.1% | [4] 23.2% | [5] 18.1% | [6] 0.95%

O=[N+]([O-])c1ccc2[nH]c(=S)n(/C=C(/c3ccc(Cl)cc3Cl)S(=O)(=O)Cc3ccc(Cl)cc3Cl)c2c1
inactive: [1] -5.05% | [2] -13.8% | [3] 16.1% | [4] 23.9% | [5] -3% | [6] -13.1%

CC(=O)c1cccc(NS(=O)(=O)c2ccc(C)cc2)c1
inactive: [1] -4.85% | [2] -21.2% | [3] -18.1% | [4] -36.7% | [5] -7.9% | [6] 35.9%

O=c1[nH]c(=O)c2cc(Cl)cc(Cl)c2[nH]1
inactive: [1] -2.05% | [2] -15.3% | [3] -1.4% | [4] 14% | [5] 9.25% | [6] 7.3%

O=C(c1cccc(C(=O)c2ccc3c4c(cccc24)C(=O)N(c2ccccc2)C3=O)c1)c1ccc2c3c(cccc13)C(=O)N(c1ccccc1)C2=O
inactive: [1] -35.5% | [2] -36.8% | [3] -23.1% | [4] 12.1% | [5] -25.4% | [6] -20.8%

CC(=O)NCNC(C)=O
inactive: [1] -4.1% | [2] 5.4% | [3] 3.75% | [4] -75.1% | [5] 7.8% | [6] -0.6%

CCOc1ccc(C(=O)NCC(C)C)cc1
inactive: [1] -1.2% | [2] 2.4% | [3] 26.6% | [4] -14.1% | [5] 9% | [6] -13.7%

Cc1cc2c3ccc(C)[n+](C)c3ccc2n1C
inactive: [1] -4.3% | [2] 5.9% | [3] 10.6% | [4] -66.6% | [5] 7.65% | [6] -5.25%

CCCCCCCCCCCCCCCCOc1ccccc1NC(=O)CC(C)=O
inactive: [1] -8.7% | [2] -18.9% | [3] -9.1% | [4] -5.85% | [5] -5.3% | [6] -3.95%

CC(C)NC(=O)OCc1c(COC(=O)NC(C)C)c(-c2ccc(Cl)cc2)n2c1CCC2
inactive: [1] -29.6% | [2] -23.7% | [3] -26.1% | [4] 9.25% | [5] -6.75% | [6] -24.4%

COC1OC(CO)C(OC)C(O)C1O (configuration not stated)
inactive: [1] -5.6% | [2] 0.2% | [3] 0.2% | [4] -6.7% | [5] -0.65% | [6] -2.2%

CCCC1OC(c2ccco2)OCC1CC (configuration not stated)
inactive: [1] 30.8% | [2] -2.15% | [3] 18.6% | [4] -27.8% | [5] -0.05% | [6] 27.1%

Cn1/c(=N\N=C\c2ccccc2OCCO)sc2ccccc21
inactive: [1] -2.7% | [2] 17.9% | [3] 18.8% | [4] 9.7% | [5] 26.4% | [6] 4.3%

CCN1CCCC(N2c3ccccc3Sc3ccccc32)C1 (configuration not stated)
inactive: [1] -9.15% | [2] -15.2% | [3] 8% | [4] -58.8% | [5] 8.5% | [6] -4%
